± gives the standard deviation of the averaged measurements.

What all share (details): concentration: 10 µM; 24 h
Test [1] has as its system HCC1569. As to the kind of experiment: cell number relative to DMSO (% of DMSO); higher = more cells (less growth inhibition / toxicity). Put shortly: (§1)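 H1.0 nuclear intensity or cell number is stated as percent of the plate control, based on the median of replicates, and HCC1569 values were smoothed for positional effects. These came from HCC1569 and TDF cells treated with compounds at 10 µM for 24 h at 37 °C in triplicate, then fixed in 3.7% formaldehyde and stained with a rabbit anti-H1.0 antibody, an AlexaFluor 647 secondary and DAPI.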

In test [2] the test system is TDF. Described as above. Put shortly:
as §1

For test [3], the system named is TDF. Briefly: H1.0 immunofluorescence intensity relative to DMSO (% of DMSO); higher = stronger H1.0 induction, active = 120 or more. Put shortly:
as §1

Test [4] has as its system HCC1569. Briefly: H1.0 immunofluorescence intensity relative to DMSO (% of DMSO); higher = stronger H1.0 induction, active = 140 or more. Put shortly:
as §1

Test [5] has as its system HCC1569. As to the kind of experiment: H1.0 immunofluorescence intensity relative to DMSO (% of DMSO); higher = stronger H1.0 induction. Put shortly:
as §1

Test [6] has as its system TDF. The description is as above. Put shortly:
as §1
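Throughout, for H1.0 immunofluorescence intensity relative to DMSO: TDF is a line of transformed human dermal fibroblasts of mesenchymal origin.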
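Throughout, for cell number relative to DMSO: TDF denotes transformed human dermal fibroblasts of mesenchymal origin.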

Regarding `CC(=O)NCCc1c(Cc2ccccc2)[nH]c2ccccc12` [N-[2-(2-benzyl-1H-indol-3-yl)ethyl]acetamide], the cell number in the test on HCC1569 [1] amounted to 101; in the test with TDF [2], 92.4. Further, the H1.0 immunofluorescence intensity is 104 (inactive) in the test on TDF [3] and 98.9 (inactive) in the test with HCC1569 [4].
The matching figures for `CCCCCCCCCCCCCCCCCCCCCCCC(=O)O` [Tetracosanoic acid]: 99.5, 104, 98 (inactive) and 104 (inactive).
The matching figures for `OCC1OC(O)C(Cl)C(O)C1O` [2-Chloro-2-deoxy-D-glucose]: 104, 101, 101 (inactive) and 92 (inactive).
For the compound `CCC(NC(C)C)C(O)c1ccc(O)c(O)c1.CS(=O)(=O)O` (configuration not stated) [Isotharine mesylate], the cell number in the test on HCC1569 [1] was found to be 103; with TDF [2], 112. Moreover, the H1.0 immunofluorescence intensity was 92.8 (inactive) with TDF [3] and 91.5 (inactive) in the test on HCC1569 [4].
`Cc1[nH]c(C=C2C(=O)Nc3ccc(S(=O)(=O)N(C)c4cccc(Cl)c4)cc32)c(C)c1C(=O)N1CCN(C)CC1` [Met Kinase Inhibitor]: the values for the cell number with HCC1569 [1] and in the test with TDF [2] were 81.6 and 59.6, respectively. In addition, the H1.0 immunofluorescence intensity is 92 (inactive) in the test with TDF [3] and 149 (active) in the test with HCC1569 [4].
In the test with HCC1569 [1], `O=C(O)CCCCC1CCSS1` (racemic) displayed a cell number of 104.
Turning to `Cl.N[C@@H](CCC(=O)O)C(=O)O` [L-Glutamic acid hydrochloride], the cell number turned out to be 103 in the test with HCC1569 [1] and 114 with TDF [2]. For the same compound, the H1.0 immunofluorescence intensity is 90.1 (inactive) with TDF [3] and 91.5 (inactive) in the test with HCC1569 [4].
For the compound `OC(CS)C(O)CS` (configuration not stated), the cell number in the test with HCC1569 [1] worked out at 103; in the test on TDF [2], 104. Moreover, the figures for the H1.0 immunofluorescence intensity with TDF [3] and in the test on HCC1569 [4] were 93.7 (inactive) and 102 (inactive), respectively.
The matching figures for `COc1ccc2c(c1)c(CC(=O)O)c(C)n2C(=O)c1ccc(Cl)cc1` [Indomethacin]: 101 ± 1.8, 106 ± 20, 91.3 (inactive) and 102 (inactive).
The corresponding values for `NCCCCCCCCCCN` [1,10-Diaminodecane] are 101, 98.7, 89.4 (inactive) and 88.5 (inactive).
With `Nc1ccc(O)c(C(=O)O)c1` [5-Aminosalicylic acid], the values for the cell number in the test with HCC1569 [1] and in the test on TDF [2] were 107 and 103, respectively.
Regarding `Cc1ccccc1-n1c(Cn2nc(-c3cccc(O)c3)c3c(N)ncnc32)nc2cccc(C)c2c1=O`, the values for the cell number in the test with HCC1569 [1] and in the test with TDF [2] were 96.9 and 95.1, respectively. In addition, the H1.0 immunofluorescence intensity in the test with TDF [3] was 97.7 (inactive); with HCC1569 [4], 103 (inactive).
The corresponding values for `COc1ccc(C(=O)Nc2sc3c(c2C(N)=O)CCCC3)cc1OC` are 98.8, 109, 94.4 (inactive) and 121 (inactive).
For `O=[N+]([O-])c1ccc([O-])c(OS(=O)(=O)[O-])c1.[K+].[K+]` [dipotassium 5-nitro-2-oxidophenyl sulfate], the cell number in the test on HCC1569 [1] is 99.5; in the test on TDF [2], 108. The results for the H1.0 immunofluorescence intensity with TDF [3] and with HCC1569 [4] were 90.9 (inactive) and 100 (inactive), respectively.
The corresponding values for `c1ccc(-c2[nH]ncc2-c2ccnc3ccccc23)nc1` [TGF-b RI Kinase Inhibitor] are 102, 103, 91 (inactive) and 110 (inactive).
As to `CC(=O)N[C@@H](CS)C(N)=O`, the H1.0 immunofluorescence intensity in the test on HCC1569 [5] was 103 (inactive); in the test with TDF [6] it was 96.2 (inactive). Also, the values for the cell number with HCC1569 [1] and in the test with TDF [2] were 109 and 93.6, respectively.
As to `CC(C)(C)NCC(O)c1ccc(O)c(CO)c1.CC(C)(C)NCC(O)c1ccc(O)c(CO)c1.O=S(=O)(O)O` (configuration not stated) [Salbutamol hemisulfate], the cell number was determined as 99.9 in the test with HCC1569 [1] and 103 in the test with TDF [2]. Also, the H1.0 immunofluorescence intensity with TDF [3] is 84.9 (inactive); in the test with HCC1569 [4], 106 (inactive).
The corresponding values for `CCCCC=CCCCCCCCCC(=O)O` [10(Z)-Pentadecenoic acid] are 101, 102, 103 (inactive) and 104 (inactive).
The matching figures for `CC1(NC2=NS(=O)(=O)c3sc(Cl)cc3N2)CC1`: 101, 90.6, 96.1 (inactive) and 94.7 (inactive).
Consider `Cl.c1ccc2c(c1)CCCC2C1=NCCN1` (configuration not stated) [Tetrahydrozoline hydrochloride], for which the cell number in the test with HCC1569 [1] worked out at 101; in the test on TDF [2], 98.1. Also, the results for the H1.0 immunofluorescence intensity in the test on TDF [3] and in the test with HCC1569 [4] were 89.8 (inactive) and 98.3 (inactive), respectively.
The corresponding values for `O=C(O)C(=Cc1c(C(=O)O)[nH]c2cc(Cl)cc(Cl)c12)c1ccccc1` are 105, 109, 95.3 (inactive) and 85 (inactive).
As for `FC(F)(F)c1cc(NC(=S)Nc2ccc(Br)cc2-c2nn[nH]n2)cc(C(F)(F)F)c1`, the cell number in the test on HCC1569 [1] came out at 90.3; in the test with TDF [2] it was 85.6. For the same compound, the H1.0 immunofluorescence intensity in the test on TDF [3] is 90.2 (inactive); in the test with HCC1569 [4], 120 (inactive).
The matching figures for `COc1ccc(-n2c(SCC#N)nc3sc4c(c3c2=O)CCCC4)cc1`: 91.9, 92.5, 86.3 (inactive) and 108 (inactive).
The matching figures for `COc1cccc(/C=N/CC/N=C/c2cccc(OC)c2[O-])c1[O-].[Cl-].[Mn+2]`: 99.1, 98.1, 99.4 (inactive) and 108 (inactive).
The corresponding values for `O=C1c2ccc(O)cc2OC(c2cc(O)c(O)c(O)c2)C1O` (configuration not stated) [Dihydrorobinetine] are 102, 106, 95.3 (inactive) and 95.3 (inactive).
With `O=C(O)c1ccccc1Nc1cccc(OCc2ccc3ccccc3n2)c1`, the cell number with HCC1569 [1] was 104; with TDF [2], 97.2. For the same compound, the H1.0 immunofluorescence intensity in the test on TDF [3] is 91.5 (inactive); in the test with HCC1569 [4], 106 (inactive).
Regarding `COc1ccccc1N1CCN(CC(O)COc2cccc3ccccc23)CC1.Cl.Cl` (configuration not stated) [Naftopidil.2HCl], the results for the cell number with HCC1569 [1] and with TDF [2] were 97.4 and 98.3, respectively. The H1.0 immunofluorescence intensity was 88.6 (inactive) in the test with TDF [3] and 103 (inactive) in the test with HCC1569 [4].
As to `O=C1C(=O)c2ccccc2C(O)=C1C1CCC(c2ccc(Cl)cc2)CC1` (configuration not stated) [Atovaquone], the cell number amounted to 100 in the test with HCC1569 [1] and 99 with TDF [2]. Besides, the H1.0 immunofluorescence intensity in the test with TDF [3] was 95 (inactive); in the test with HCC1569 [4], 108 (inactive).
